Inconclusive results are not listed. Entries that show only a call come without a potency. Active and inactive are the calls of the source. Calls come from the whole dose curve; as a rule, active = well fitted inhibition curve with a large enough effect; inconclusive = small, poorly fitted or top-dose-only effect; inactive = flat fitted curve, though single readings scatter.
Potency is the fitted concentration of half-maximal effect.

For the assay, the system named is Zika virus NS2B-NS3 protease. Nature of the assay: Primary screen GU AMC qHTS for Zika virus inhibitors (AID 1347154). Note: nearly all actives have a fitted effect of over 70% in size. Particulars: Zika NS2B-NS3 unlinked protease, AMC fluorogenic substrate; series mostly up to 54.1 µM. Put shortly: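 Unlinked Zika NS2B hydrophilic domain/NS3 protease domain noncovalent complex (25 nM final) in 10 mM Tris-HCl pH 8.0, 0.01% Tween 20, with AMC peptide substrate. Fluorescence (ex 340, em 450 nm) change over 15 min, room temperature; percent inhibition fitted to 4-parameter Hill equation.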
On the technique in general: Quantitative high-throughput screening tests each substance at several concentrations.
Turning to `CC(C)(C)COc1ccc(-n2cc(C(=O)O)cn2)cc1C#N`, the Potency entry was “inactive”. As for `CCOC(=O)O[C@]1(C(=O)OCCl)CC[C@@H]2[C@H]3CCC4=CC(=O)C=C[C@]4(C)[C@@H]3[C@@H](O)C[C@@]21C`, the entry is “inactive”; as for `CN(C)CCC=C1c2ccccc2COc2ccc(CC(=O)O)cc21`, “inactive”; as for `COCCCCC(=NOCCN)c1ccc(C(F)(F)F)cc1`, “inactive”. In the case of `CC(C)(C)c1cc(C(=O)O)c(NC(=O)Nc2ccc3[nH]ncc3c2)s1`, the Potency entry is “inactive”.

On to `O=C(O)C=Cc1ccc(O)c(O)c1`, for which the Potency result was “inactive”. As to `COC[C@@H](c1ccc(C(F)(F)F)cc1)N1CCN(C2(C)CCN(C(=O)c3c(C)ncnc3C)CC2)C[C@H]1C`, the Potency entry was “inactive”.

In the case of `CO[C@H]1C[C@@H]2CC[C@@H](C)[C@@](O)(O2)C(=O)C(=O)N2CCCC[C@@H]2C(=O)O[C@H]([C@@H](C)C[C@@H]2CC[C@H](O)[C@H](OC)C2)CC(=O)[C@H](C)C=C(C)[C@@H](O)[C@@H](OC)C(=O)[C@H](C)C[C@H](C)C=CC=CC=C1C`, the Potency entry was “inactive”. Turning to `OC[C@@H](O)[C@H](O)[C@H](O)[C@@H](O)CO`, the Potency entry is “inactive”. For the compound `CNC(=O)c1ccc2cc(C3(O)CCn4cncc43)ccc2c1` (stereo not given), the Potency result is “inactive”. For `Cc1ccc([C@@H]2O[C@H](CO)[C@@H](O)[C@H](O)[C@@H]2O)cc1Cc1ccc(-c2ccc(F)cc2)s1`, the Potency result was “inactive”. With `N[C@H](CSC(c1ccccc1)(c1ccccc1)c1ccccc1)C(=O)O` the entry was “inactive”; with `C=C1C(=O)OC2C=C(C)CCC=C(C)CCC12` (stereo not given), “inactive”; with `O=c1ccn([C@@H]2O[C@H](CO)[C@H](O)[C@H]2O)c(=O)[nH]1`, “inactive”.

`C=C1C(=O)OC(CCCCCCCC)C1C(=O)O` (stereo not given): the Potency result is “inactive”. With `COc1ccc(Cc2ccc(NC(N)=O)cc2)cc1-c1cccc(Cl)c1` the entry was “inactive”; with `CC=CC(=O)N(CC)c1ccccc1C`, “inactive”; with `CC(C)C(=O)Nc1ncc(-c2cc(C(F)F)nn2-c2c(Cl)cccc2Cl)s1`, “inactive”. As for `COc1ccc2c(Oc3ccc(NC(=O)c4c(C)n(CC(C)(C)O)n(-c5ccccc5)c4=O)nc3)ccnc2c1`, the entry is “inactive”; as for `O=C(Nc1c(Cl)cncc1Cl)c1ccc(OC(F)F)c(OCC2CC2)c1`, “inactive”; as for `CN(C)Cc1cccc(N=C(c2ccccc2)c2c(O)[nH]c3cc(C(=O)N(C)C)ccc23)c1`, “inactive”.

Consider `CC=CCC=CCCC(=O)[C@H]1O[C@@H]1C(N)=O`, for which the Potency entry is “inactive”.

In the case of `Oc1ccc(C2=Cc3ccc(O)cc3OC2)cc1`, the Potency result was “inactive”. Consider `COc1ccc(-c2coc3cc(O)ccc3c2=O)cc1`, for which the Potency is 26.7 µM (active). Regarding `c1ccc2c(Cc3c[nH]c4ccccc34)c[nH]c2c1`, the Potency result was “inactive”.

For `CCOC(CN1C(=O)[C@](CC(=O)Nc2ccc(C)cc2)(NC(=O)Nc2ccc(C)cc2)c2ccccc21)OCC`, the Potency entry was “inactive”. On to `O=C(CCN1CCN(C(=O)OCc2cc(Cl)cc(Cl)c2)CC1)c1ccc2[nH]c(=O)oc2c1`, for which the Potency entry was “inactive”.

For the compound `CC(C)n1cnc2c(NCCCCCCNC(=O)OC(C)(C)C)nc(NCCO)nc21`, the Potency entry was “inactive”. On to `O=C(NCc1ccccc1)c1csc(Nc2ccncn2)n1`, for which the Potency result was “inactive”.

Regarding `CC(C)(Cc1ccc2ccccc2c1)NC[C@@H](O)COc1cccc(Cl)c1C#N`, the Potency entry was “inactive”. For `CC[C@H]1OC(=O)[C@H](C)[C@@H](O[C@H]2C[C@@](C)(OC)[C@@H](O)[C@H](C)O2)[C@H](C)[C@@H](O[C@@H]2O[C@H](C)C[C@H](N(C)C)[C@@H]2O)[C@](C)(O)C[C@@H](C)CN(C)[C@H](C)[C@@H](O)[C@]1(C)O`, the Potency entry is “inactive”. As to `COc1ccc(C2Sc3ccccc3N(CCN(C)C)C(=O)C2OC(C)=O)cc1` (stereo not given), the Potency entry is “inactive”. With `C[C@H]1[C@H](NC(=O)C(=NOC(C)(C)C(=O)O)c2csc(N)n2)C(=O)N1S(=O)(=O)O` the entry was “inactive”; with `COc1ccc(-c2cc(=O)c3c(O)cc(O)cc3o2)cc1O`, “inactive”.

Consider `CC(=Cc1ccccc1)C=C1SC(=S)N(CC(=O)O)C1=O`, for which the Potency entry is “inactive”.

The record behind these values is PubChem BioAssay (NCATS).
